# An excerpt weighted towards active compounds, which were near 2.4% of everything screened.
# M1 ag parental = M1 agonist counterscreen hit in parental CHO-K1 cells; Fluo-8 calcium fluorescence; scaled to maximal ATP response, vehicle zero; activation, % at 3 µM; hit rate 0.48% among 360,000; AID 602248; in the data active means activation above about 15%;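 further: untransfected CHO-K1 host cells lacking M1 receptor as counterscreen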
# CHO-K1 Ca PAM = M1 PAM counterscreen hit in parental CHO-K1 cells. hit rate 0.02% among 360,000. activation, % at 3 µM. ATP EC20, Fluo-8 calcium fluorescence; 0% at ATP EC20, 100% at ATP max. AID 602247;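 active means activation above the run cutoff, the mean activation of all test compounds plus 3 SD, cut at about 40% in these data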;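 further: peak over basal fluorescence ratio in a 140 s read after ATP addition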
# CHO-K1 Ca antag = counter-screen for M1 antagonists: effect in parental CHO-K1 cells. ATP-induced calcium, Fluo-8 fluorescence. inhibition, % at 3 µM. hit rate 0.6% among 360,000;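 active means inhibition above a per-plate cutoff, the plate's mean sample inhibition plus 3 SD, cut at about 24% in these data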;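 further: 0% = DMSO plus EC80 ATP and 100% = DMSO alone without ATP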
# M1 antag = blocks human M1 muscarinic receptor | hit rate 1.3% among 360,000 | inhibition, % at 3 µM | P11229 | AID 588852 | CHO-K1 hM1, Fluo-8 calcium fluorescence, ACh EC80 antagonist;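 active means percent inhibition above its own plate's cutoff, namely the mean of that plate's compound wells plus 3 SD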;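 further: peak over basal fluorescence ratio during 140 s after agonist addition; 0% = ACh EC80 plus DMSO and 100% = DMSO alone without agonist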
# Target sequence (P11229 whole entry, looked up): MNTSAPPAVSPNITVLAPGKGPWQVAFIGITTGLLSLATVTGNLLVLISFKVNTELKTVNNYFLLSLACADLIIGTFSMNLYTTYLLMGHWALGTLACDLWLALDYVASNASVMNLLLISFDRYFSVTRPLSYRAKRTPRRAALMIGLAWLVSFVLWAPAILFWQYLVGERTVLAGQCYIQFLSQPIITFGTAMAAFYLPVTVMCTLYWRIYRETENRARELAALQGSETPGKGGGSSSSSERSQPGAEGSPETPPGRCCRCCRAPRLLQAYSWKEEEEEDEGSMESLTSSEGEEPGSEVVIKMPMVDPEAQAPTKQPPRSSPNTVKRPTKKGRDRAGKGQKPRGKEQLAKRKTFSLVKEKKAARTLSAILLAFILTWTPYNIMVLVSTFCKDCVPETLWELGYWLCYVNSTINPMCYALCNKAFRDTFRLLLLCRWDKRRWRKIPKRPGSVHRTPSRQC
# CHRM1 agonist = activates human CHRM1 receptor; hit rate 0.33% among 360,000; P11229; AID 588814; activation, % at 3 µM; CHO-K1 hM1, Fluo-8 calcium fluorescence, agonist mode; 0% DMSO, 100% acetylcholine EC100;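 active means activation above the run's mean compound activation plus 3 SD, cut at about 16% in these data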;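 further: peak over basal fluorescence ratio within a 140 s kinetic read after compound addition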
# M1 PAM = positive allosteric modulators of human M1 muscarinic receptor; P11229; CHO-K1 hM1, Fluo-8 calcium fluorescence, ACh EC20; 0% = ACh EC20, 100% = maximal ACh; AID 588819; hit rate 0.088% among 360,000; activation, % at 3 µM; in the data active means activation above about 19%, passing the limit was not always enough
# Active calls of the source: *.
SMILES,M1 ag parental,CHO-K1 Ca PAM,CHO-K1 Ca antag,M1 antag,CHRM1 agonist,M1 PAM
CCN(c1ccc(NC(=O)COC(=O)C2CCN(c3ccc(C(F)(F)F)cn3)CC2)cc1)C(C)C,0.7,-9.4,-15.3,34.6*,-7.6,-20.2
Cc1ccc(N(CC(O)CN2C(=O)NC(C)(C)C2=O)S(=O)(=O)c2ccc([N+](=O)[O-])cc2)cc1 (stereo not drawn),5.1,0.5,-3.6,0.4,-1.2,-0.3
CC(=O)c1cccc(OCc2cc(C(=O)N(C)Cc3cnccn3)no2)c1,1.9,27.6,-17.0,4.0,-3.1,2.5
N=C1/C(=C\c2coc3ccccc3c2=O)C(=O)N=C2SC=CN12,83.2*,-27.1,31.0*,40.7*,47.0*,-22.2
Nc1ccc(S(=O)(=O)Nc2nc(-c3ccccc3)cc(-c3ccccc3)n2)cc1,7.2,13.8,-9.8,-12.6,-1.6,11.0
CCCCn1c(SCC(=O)NC2CCCC2)nnc1-c1ccco1,0.3,10.6,-16.9,-22.5,0.5,20.3
COc1ccc(OCC(=O)N/N=C2\CCCc3ccccc32)cc1,3.9,-14.8,24.6*,10.9,-5.5,-8.2
CCc1ccc(OCC(=O)Nc2ccc(-c3cc4ccccc4oc3=O)c(OC)c2)cc1,7.7,0.9,26.2*,20.3,-2.1,-7.2
Cc1cc(OCCN2CCC(Cc3ccccc3)CC2)ccc1[N+](=O)[O-],3.1,17.0,-1.5,101.0*,-6.3,-31.1
Cc1ccc(NC(=O)CCN2C(=O)NC3(CCCC3)C2=O)cc1S(=O)(=O)N1CCOCC1,0.1,12.3,-16.9,-9.9,-2.5,14.1
O=C(N/N=C/c1ccoc1)c1cccc(OC(F)(F)C(F)F)c1,3.8,8.2,-5.0,-7.1,-2.1,3.2
C[C@H](CO)N1C[C@H](C)[C@@H](CN(C)S(=O)(=O)c2ccccc2)Oc2ccc(NC(=O)Cn3cnnn3)cc2C1=O,0.7,14.7,-16.9,33.9*,-10.5,-28.4
CCCOc1ccc(-c2c(C(=O)N/N=C/c3ccc(OCC)cc3)nnn2-c2nonc2N)cc1,-0.5,-12.4,25.7*,7.2,-4.7,-5.3
CCOC(=O)c1ccc2nc(NC(=O)C(C)C)sc2c1,0.0,14.8,2.2,12.3,-0.9,-7.6
CCC1=C(c2ccc(OC)cc2)CCC(C(=O)O)C1C (stereo not drawn),-0.2,-16.7,2.8,-2.5,-4.4,2.2
Fc1ccc(Cn2cnc3ccccc32)cc1,1.0,10.7,-1.6,-5.6,-0.2,5.5
c1ccc(-c2nnc(N3CCN(c4ccccc4)CC3)nc2-c2ccccc2)cc1,-0.1,6.2,2.4,-17.0,-2.4,14.3
Cc1ccc(NC(=O)CCC(=O)OCC(=O)c2ccc(Oc3ccc([N+](=O)[O-])cc3)cc2)c(C)c1,1.1,-0.8,29.9*,9.6,2.1,2.3
O=C(C[N+]1(CC#Cc2ccccc2)CCOCC1)c1ccccc1,1.0,22.8,-17.0,-3.6,-16.0,-4.0
Cc1ccc2c(c1)NC(=O)C(CC(=O)Nc1ccc(CN3CCC(C)CC3)cc1)O2 (stereo not drawn),-0.1,21.8,-6.9,101.0*,-13.4,-34.8
CCc1cc(C(=O)N(C)CC(=O)Nc2c(Cl)cccc2Cl)sc1C,0.5,4.0,-5.9,-2.0,-3.1,-1.8
CCC(C)N(CCNC(=O)c1ccc2c(c1)NC(=O)c1ccccc1S2)C1CCCCC1 (stereo not drawn),6.6,9.0,-9.1,55.7*,-2.9,-22.9
O=S(=O)(c1ccc(NCc2ccccc2)cc1)N1CCOCC1,1.4,-26.4,25.0*,23.9,-2.1,-7.8
Cc1ccccc1S(=O)(=O)Cc1ccc(C(=O)N2CCN(c3cccc(C)c3C)CC2)o1,6.5,3.9,26.2*,24.9,2.7,-6.5
CC(C)Nc1ncnc2c1ncn2[C@H]1CN(CCN2CCOCC2)C[C@@H](CO)O1,0.4,12.6,0.1,-13.8,1.4,18.9
SMILES,M1 ag parental,CHO-K1 Ca PAM,CHO-K1 Ca antag,M1 antag,CHRM1 agonist,M1 PAM
CC(C)Cn1c(N)c(C(=O)COC(=O)COc2cccc(C(F)(F)F)c2)c(=O)n(C)c1=O,15.2*,-11.7,17.3,31.6*,1.5,-14.3
COc1ccccc1CNC(=O)CN1C(=O)NC(Cc2ccccc2)(c2ccccc2)C1=O (stereo not drawn),0.4,-9.3,-0.9,-14.8,3.6,9.3
Cc1nc2ccccc2cc1OCc1ccccc1,5.2,11.9,15.0,17.5*,-1.6,-12.4
COc1ccc(CNc2ncnc3cc(Cl)ccc23)cc1OC,11.0,2.1,-2.2,9.1,-0.5,-2.8
CC(C)(C(N)=O)c1ccccc1,1.9,8.1,-13.5,6.0,-3.4,2.3
CC(=O)Nc1c(Nc2ccccc2)c2ccccc2oc1=O,15.3*,6.4,18.2,-3.7,-6.5,12.5
CCN(C(=O)CN1C(=O)COc2ccc(S(=O)(=O)N3CCCCCC3)cc21)c1cccc(C)c1,34.9*,24.2,-8.0,-1.0,2.6,1.5
CCc1nc2ccc(C(=O)NCCN3CCCC3)cn2c1N(C)Cc1ccc(OC)cc1,0.1,11.5,-5.2,45.3*,-10.2,-28.4
Cc1nc2c(oc3ccc(Cl)cc32)c(=O)[nH]1,1.5,17.3,-14.3,-7.2,-1.3,6.7
N#C/C(=C\c1cccc(NC(=O)c2ccccc2Cl)c1)C(=O)NCCc1ccccc1,4.7,1.4,21.9,5.2,-1.5,-0.1
O=C(C[C@@H]1C/C=C\C[C@H](Cc2ccc(F)cc2)C(=O)OC[C@H]2CCCN2C1=O)N[C@H](CO)Cc1ccccc1,5.6,13.6,-7.8,4.9,-6.9,-4.1
CCN1/C(=C/c2sc(-c3ccccc3C)c[n+]2C)Sc2ccccc21,11.0,-1.6,34.4*,47.8*,-1.4,-17.4
Clc1ccc(C(c2ccccc2)N2CCNCC2)cc1 (stereo not drawn),0.9,17.9,-14.6,22.6,0.5,-10.1
O=C1/C(=C\c2c(NCCOCCO)nc3ccccn3c2=O)SC(=S)N1Cc1ccco1,20.5*,0.3,11.0,33.6,29.6*,-18.9
CN(C)CCCNc1ncnc2scc(-c3ccccc3)c12,0.2,14.3,-13.9,48.1*,-6.8,-23.6
COc1cc(CN2CCc3ccc(NC(=O)CCc4ccccc4OC)cc3C2)ccc1O,2.5,11.6,1.9,-19.5,-6.0,6.3
CC[C@H](C)[C@H]1CNC(=S)N1CC1CCN(CCC23CC4CC(CC(C4)C2)C3)CC1,0.8,14.8,-5.5,90.1*,-10.7,-31.3
O=S(=O)(c1cccc2nonc12)N1CCCCCC1,0.1,16.4,-13.0,-5.9,-3.8,8.1
OCC1(CCc2ccccc2)CCCN(C/C=C/c2ccccc2)C1 (stereo not drawn),0.5,-9.1,-9.5,34.7*,-9.0,-24.9
O=C(Nc1ccccc1)Nc1nc(-c2ccc(F)c(F)c2)cs1,16.1*,-5.3,19.8,17.7,4.8,-6.4
CC(C)[C@H](NC(=O)N1CCn2c1nc1ccccc12)C(=O)NCc1ccccc1Cl,0.8,10.6,-14.5,-13.9,-3.3,10.2
COc1cc(C(=O)Nc2ccc(-n3cnnn3)c(C)c2)cc(OC)c1OC,0.8,-7.0,24.4*,-3.4,3.2,3.0

# Source: PubChem BioAssay
